Screening data: PubChem BioAssay, National Center for Advancing Translational Sciences (NCATS)
This is a sample that favours compounds with a hit; in the whole collection about 2.8% have one here.
GLP1R inv ag: qHTS of GLP-1 Receptor Inverse Agonists (Inhibition Mode); AID 624417, 2012; 410,000 compounds, 1.6% hits; Glucagon-like peptide 1 receptor (Homo sapiens), P43220; HEK293 GLP-1R CRE-luciferase, luminescence, 24 h; GLP-1R form is constitutively active; Potency, µM (doses to about 38.3 µM), for inactives: at the highest dose activity change, negative = inhibition, actives largely listed as inhibitors; further: on the % scale 0 is the no-effect control and ±100 the full control effect; nearly all actives have a fitted effect of over 55% in size
Target sequence (P43220 whole entry, looked up): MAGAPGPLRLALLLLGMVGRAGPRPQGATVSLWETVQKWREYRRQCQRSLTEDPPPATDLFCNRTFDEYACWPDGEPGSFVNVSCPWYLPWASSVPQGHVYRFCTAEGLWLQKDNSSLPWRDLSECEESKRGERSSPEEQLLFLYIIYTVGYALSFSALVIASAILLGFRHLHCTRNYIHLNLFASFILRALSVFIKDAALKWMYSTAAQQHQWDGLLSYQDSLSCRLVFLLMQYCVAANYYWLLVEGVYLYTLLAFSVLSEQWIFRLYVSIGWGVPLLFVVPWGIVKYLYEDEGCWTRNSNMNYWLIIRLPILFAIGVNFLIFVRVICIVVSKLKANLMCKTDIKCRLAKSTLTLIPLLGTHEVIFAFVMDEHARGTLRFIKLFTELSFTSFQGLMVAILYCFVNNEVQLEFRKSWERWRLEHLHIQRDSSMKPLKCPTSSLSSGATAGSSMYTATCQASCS
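Luminescence readout: a drop in cAMP-driven luciferase signal flags inverse agonism at a constitutively active GLP-1R stably expressed in HEK293. Compound exposure lasted 24 hr at 37 deg C, 5% CO2.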
GLP-1R agonist: qHTS of GLP-1 Receptor Agonists. Glucagon-like peptide 1 receptor (Homo sapiens), P43220. HEK293 GLP-1R CRE-luciferase, luminescence, 4-6 h; cells express a hypersensitive GLP-1R form. Potency, µM (series often up to 45.6 µM), for inactives: at the top dose activation, usual class: activators. 380,000 compounds, 0.007% hits. AID 624172, 2012; further: % of control where 0% means no effect
HEK293 tox: qHTS of GLP-1 Receptor Inverse Agonists: Cytotox Screen. HEK293 cAMP-luciferase reporter cells, luminescence, 24 h. Potency, µM (top dose mostly 38.3 µM), for inactives: at the top dose activity change, negative = inhibition, most hits filed as inhibitors. 410,000 compounds, 0.13% hits;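 further: loss of luciferase light is scored as toxicity; on the % scale 0 is the no-effect control and ±100 the full control effect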
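Seeding density was 200 cells/uL; after overnight-length (12 h) culture, 23 nL compounds went on for 24 h at 37 °C. Readout used a luciferase detection reagent, luminescence taken after 12 min at room temperature.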
BRCA1 expr act: qHTS Assay to Identify Small Molecule Activators of BRCA1 Expression | 380,000 compounds, 1.1% hits | MCF7-BRCA1-FFLuc reporter, luminescence, 48 h; response scale: scaled: vehicle 0%, 10 µM genistein 100% | AID 624202, 2012 | Potency, µM (highest dose often 46.1 µM), for inactives: top-dose activation, usual class: activators; further: nearly all actives have a fitted effect of over 80% in size
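Quantitative HTS in MCF7 cells stably reporting BRCA1 expression via firefly luciferase. Compound treatment lasts 48 h at 37 °C in phenol-red free MEM. Activation is expressed relative to genistein at 10 microM and DMSO.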
Mito fusion act: qHTS Assay for Small Molecule Inhibitors of Mitochondrial Division or Activators of Mitochondrial Fusion | 320,000 compounds, 0.23% hits | Potency, µM (doses to about 46.1 µM), for the others: at the highest dose growth rescue (activation), actives largely listed as activators | S. cerevisiae fusion-defective mutant growth rescue, CellTiterGlo 48 h; further: % of control where 0% means no effect; nearly all actives have a fitted effect of over 45% in size
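Compounds are tested for their ability to restore growth of mitochondrial fusion-defective yeast strains at non-permissive 37C in YPEG medium over 48 hours. Viability is quantified by luciferase luminescence.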
* = called active by the depositor; ? = inconclusive; / = not tested or not shown; ! = not active in a repeat; [ ] = dose if it differs, or a comment. The call rests on the fitted dose curve; in most records, active means well fitted curve in the direction sought with a large enough effect; inconclusive means small, poorly fitted or top-dose-only effect, or another doubt; inactive means no such curve, though single readings can be large; an effect the other way counts as inactive or inconclusive. Potency means the concentration at half of the fitted maximal effect.

SMILES	GLP1R inv ag	GLP-1R agonist	HEK293 tox	BRCA1 expr act	Mito fusion act
COc1ccc(NC2CC(=O)N(c3ccc(C(=O)O)cc3)C2=O)cc1 (centres undefined)	-16%	0%	17%	-12%	4%
Cc1cc(Nc2ccc(Cl)cc2)nc(NCc2ccccc2)n1	11µM*	?	?	-85%	-20%
CCCNC(=O)c1cc(-c2ccc(Br)cc2)on1	18%	2%	-17%	1.8µM*	2%
CCN(C(=O)COC(=O)c1cc(-c2ccccc2)nn1-c1ccccc1)C1CCS(=O)(=O)C1 (centres undefined)	?	-6%	4%	30%	8%
CCOc1ccc(-c2nc(CSc3nnc(N)s3)cs2)cc1	19%	10%	28%	4µM*	5%
CN(C(=O)Cn1cnc([N+](=O)[O-])n1)C1CCCCC1	6%	3%	3%	3%	-6%
Cc1ccc(/C(O)=C/C(=O)C(=O)NNC(=O)C(O)(c2ccccc2)c2ccccc2)cc1	-29%	-1%	-19%	-11%	5%
CCC1CCc2sc(C(=O)N(C)CC(=O)Nc3cccc(OC)c3)cc2C1 (centres undefined)	?	-1%	-27%	-12%	9%
O=S(=O)(NCCC(c1ccc(F)cc1)c1ccco1)c1ccccc1 (centres undefined)	?	-7%	-15%	-27%	22µM*
Cc1ccc(-c2nc(P(=O)(c3ccccc3)c3ccccc3)c(N3CCOCC3)o2)cc1	10µM*	4%	-30%	-23%	20%
COc1ccccc1/C=C/C(=O)NC(=S)Nc1ccc(S(=O)(=O)N(C)c2ccccc2)cc1	-1%	-18%	-3%	-18%	1%
CN(C)c1ccc(NC(=O)c2ccc3nc[nH]c3c2)cc1	15%	2%	-9%	13µM*	8%
Cc1ccc(NS(=O)(=O)c2cccc3cccnc23)c(Br)c1	?	18%	-4%	-22%	-69%
Cc1[nH]c2ccccc2c1C1(O)C(=O)N(Cc2ccccc2)c2ccc(Br)cc21 (centres undefined)	?	-7%	?	-47%	/
CCCCC1=NN(C(=O)c2ccco2)C(O)(C(F)(F)F)C1 (centres undefined)	2.2µM*	6%	?	-25%	5%
Cc1onc(-c2ccccc2Cl)c1C(=O)Nc1nnc(-c2ccc(Cl)cc2Cl)s1	13%	7%	-7%	3%	23%
CNC(=O)N1CCN(C(=O)NC)CC1	18%	-5%	9%	4%	-2%
COc1cccc2oc3cc(C#CC4(O)CCCCC4)ccc3c(=O)c12	?	6%	-20%	?	-2%
CC(C(=O)Nc1ccc(F)c(F)c1)N1CCN(C)CC1 (centres undefined)	-3%	-1%	19%	-21%	-2%
S=C(NCc1ccccc1)Nc1cccc2ccccc12	10µM*	-3%	?	2%	-3%
COCCNC(=O)C1(C)CCCN(Cc2cc(-c3ccccc3)n(C)n2)C1 (centres undefined)	9%	-1%	1%	3%	/
COc1ccc(OCC(O)Cn2c(=N)n(CCN3CCCCC3)c3ccccc32)cc1 (centres undefined)	10µM*!	4%	?	-38%	1%
S=C(NCCc1ccccc1)NCC(c1ccco1)N1CCCCC1 (centres undefined)	7.1µM*	23%	-24%	28%	1%
CCC(=O)c1ccc(OCC(=O)Nc2cccc(S(=O)(=O)N(C)c3ccccc3)c2)cc1	?	-5%	-16%	0%	23%
Cc1cc(C)c2c(CC(=O)N3CCN(c4cccc(Cl)c4)CC3)coc2c1	?	/	-29%	/	/
SMILES	GLP1R inv ag	GLP-1R agonist	HEK293 tox	BRCA1 expr act	Mito fusion act
COCCn1c(C)cc(C(=O)COC(=O)c2ccc(NC(=O)CC#N)cc2)c1C	-11%	-10%	0%	2.8µM*	3%
O=C1NC(=S)N/C1=C/c1cccc2ccccc12	14%	3%	-5%	13µM*	5%
Cn1c(-c2ccc(F)cc2)cc2onc(-c3c(F)cccc3Cl)c2c1=O	0%	1%	-6%	2µM*	/
O=C(NC1CCCCCCC1)c1c(O)c2ccccc2[nH]c1=O	-11%	0%	22%	10µM*	10%
CN(Cc1ccc(F)cc1)C(=O)c1cccc(S(=O)(=O)N2CCN(Cc3ccccc3)CC2)c1	?	8%	-13%	-38%	5%
O=C(Nc1ccc(F)cc1F)c1c(C(F)(F)F)ccnc1Oc1cccc(C(F)(F)F)c1	?	8%	11%	-1%	0%
Cc1ccc(Nc2nc(N)nc(CCl)n2)c(C)c1	4.5µM*	15%	-6%	-12%	-5%
CCn1cc(/C=C/C(=O)Nc2c(C)nn(Cc3ccccc3C)c2C)cn1	116%	29%	-8%	0%	8%
CCC(=O)NCc1csc(-c2cccs2)n1	11%	7%	5%	55%	4%
Cc1ccc(NC(=O)N2CCc3ccccc3C2)cc1C	-30%	7%	6%	10µM*	1%
O=S(=O)(NCC(c1ccco1)N1CCN(c2ccc(F)cc2)CC1)c1ccc2c(c1)OCCO2 (centres undefined)	10µM*	-2%	5%	-64%	?
COc1cccc2oc3cc(C#Cc4ccccn4)ccc3c(=O)c12	66%	0%	3%	8.9µM*	-8%
Cn1c(=S)c2[nH]c(SCCN3CCCC3)nc2n(C)c1=O	5.6µM*	-5%	?	-7%	-25%
CN(C(=O)Nc1ccc(Cl)c(Cl)c1)c1ccccc1C(=O)O	-1%	-2%	11%	-15%	18µM*
O=C(Nc1ccc(F)cc1)Nc1ccc2c(c1)CCC2	1%	0%	6%	?	-2%
COc1cc2c(cc1OC)-c1cc(Nc3ccccc3)nc(=O)n1CC2	188%	31%	-7%	-20%	5%
Cc1ccc(NC(=O)CNC(c2ccccc2)c2ccccc2)c(F)c1	11µM*	8%	-27%	-22%	-7%
COc1cccc(N2CCN(C(=O)c3ccc(NC(=O)c4nsc5ccccc45)cc3)CC2)c1	8.9µM*	/	0%	/	/
COC(CNC(=O)CNC(=S)N(Cc1ccccc1)Cc1cccs1)OC	-28%	0%	-4%	-12%	-2%
COc1cccc(-c2cc(C(=O)NCc3ccco3)no2)c1	9%	-10%	-4%	7.9µM*	-2%
COC(=O)N/N=C\C=C\c1ccc2c(c1)OCO2	19%	-7%	13%	4.5µM*	-2%
O=C(Nc1cccc(F)c1)Nc1ccc2c(c1)CCC2	8%	0%	-4%	2µM*	1%
CCN1C(=NCc2cc(OC)c(OC)c(OC)c2)N[C@@H](c2cccc(C(F)(F)F)c2)C(C(=O)OC)=C1C	6%	-4%	-5%	-14%	-2%
